In the supplement of paper PMC10849652:
About 7,900 targets were measured; listed, in parts, are those with a hit and a random draw of the rest. About 0.6% of all pairs of compound and target were hits.

Assays:
Experiment in all cases: log2 fold change, soluble protein after heating vs DMSO (PISA); higher = thermal stabilisation; K562 cells, 10 uM, 30 min; active = over 0.2 and 3.5 SD of the protein, either way, in both replicates (recomputed)
erlotinib = compound: C#Cc1cccc(Nc2ncnc3cc(OCCOC)c(OCCOC)cc23)c1 [erlotinib]
Outline: (§1)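 Quantification of soluble protein used TMTpro 16plex LC-MS/MS, with channel sums equalised. Samples were the supernatant after 21,000xg for 90 min of pooled aliquots from K562 cells (2×10^6 cells/mL) treated with 10 μM compound for 30 min, heated for 3 min over 48°C-58°C, and extracted in PBS with 0.5% NP-40 at 4°C. Values, from duplicates, describe thermal stability against control samples on a log2 fold-change scale.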

[1] = compound: C/C(=N\NC(=O)C1=CC(=CC=C1)S(=O)(=O)N2CCOCC2)/C3=C(C=CC(=C3)Cl)O
Outline: as §1

[2] = compound: C1=CC(=C(C=C1Cl)C2=NC3=NC=CN=C3C(=N2)NC4=CC=NC=C4)F
Outline: as §1

[3] = compound: C1=CC(=CC=C1C2=NC3=C(N2)C=C(C=C3)C(=O)N)OC4=CC=C(C=C4)Cl
Outline: as §1

[4] = compound: C1=CC2=C(C=CC(=C2)/C=C\3/C(=O)NC(=NCC4=CC=CS4)S3)N=C1
Outline: as §1

[5] = compound: C1=CC=C(C=C1)C2=NC(=C(N2)C3=CC=NC=C3)C4=CC(=C(C=C4)Cl)O
Outline: as §1

[6] = compound: C1=CC=C2C(=C1)C3=NNC4=CC=CC(=C43)C2=O
Outline: as §1

[7] = compound: C1CCN(C1)C(=O)NC2=CC=CC(=C2)NC3=NC=C(C(=N3)NCCC4=CN=CN4)Br
Outline: as §1

[8] = compound: C1CN(CCC1(CC2=CC=C(C=C2)Cl)N)C3=NC=NC4=C3C=CN4
Outline: as §1

IRAK-1-4 Inhibitor I = compound: C1COCCN1CCN2C3=CC=CC=C3N=C2NC(=O)C4=CC(=CC=C4)[N+](=O)[O-] [IRAK-1-4 Inhibitor I]
Outline: as §1

[9] = compound: CC(=O)c1cnc2ccc(-c3cc(Cl)c(O)c(Cl)c3)nc2c1N[C@H]1CC[C@H](CN(C)C)CC1
Outline: as §1

ralimetinib = compound: CC(C)(C)Cn1c(N)nc2ccc(-c3[nH]c(C(C)(C)C)nc3-c3ccc(F)cc3)nc21 [ralimetinib]
Outline: as §1

[10] = compound: CC(C)(O)CC(=O)NCCn1ccc2ncnc(Nc3ccc(Oc4cccc(C(F)(F)F)c4)c(Cl)c3)c21
Outline: as §1

[11] = compound: CC(C)C1=C2N=C(C=C(N2N=C1)NCC3=CC=CC=C3)NCCCCCCN
Outline: as §1

[12] = compound: CC(C)C[C@@H](C=O)NC(=O)[C@H](CC(C)C)NC(=O)[C@H](CC(C)C)NC(=O)OCc1ccccc1
Outline: as §1

pinometostat = compound: CC(C)N(C[C@H]1O[C@@H](n2cnc3c(N)ncnc32)[C@H](O)[C@@H]1O)[C@H]1C[C@@H](CCc2nc3cc(C(C)(C)C)ccc3[nH]2)C1 [pinometostat]
Outline: as §1

[13] = compound: CC1=C(C(CC(=O)N1)C2=CC=C(C=C2)C(F)(F)F)C(=O)NC3=C(C=C4C(=C3)C=NN4)F
Outline: as §1

[14] = compound: CC1=C(C2=C(C=C1)C(=O)C3=CC=CC=C3N2CCCN)C
Outline: as §1

[15] = compound: C1=CC2=NC=CN=C2C=C1/C=C/3\C(=O)NC(=O)S3
Outline: as §1

ibrutinib = compound: C=CC(=O)N1CCC[C@@H](n2nc(-c3ccc(Oc4ccccc4)cc3)c3c(N)ncnc32)C1 [ibrutinib]
Outline: as §1

Measured: log2 fold change

COG2 (UniProt Q14746)
UniProt Q14746, sequence (Q14746 whole entry, looked up): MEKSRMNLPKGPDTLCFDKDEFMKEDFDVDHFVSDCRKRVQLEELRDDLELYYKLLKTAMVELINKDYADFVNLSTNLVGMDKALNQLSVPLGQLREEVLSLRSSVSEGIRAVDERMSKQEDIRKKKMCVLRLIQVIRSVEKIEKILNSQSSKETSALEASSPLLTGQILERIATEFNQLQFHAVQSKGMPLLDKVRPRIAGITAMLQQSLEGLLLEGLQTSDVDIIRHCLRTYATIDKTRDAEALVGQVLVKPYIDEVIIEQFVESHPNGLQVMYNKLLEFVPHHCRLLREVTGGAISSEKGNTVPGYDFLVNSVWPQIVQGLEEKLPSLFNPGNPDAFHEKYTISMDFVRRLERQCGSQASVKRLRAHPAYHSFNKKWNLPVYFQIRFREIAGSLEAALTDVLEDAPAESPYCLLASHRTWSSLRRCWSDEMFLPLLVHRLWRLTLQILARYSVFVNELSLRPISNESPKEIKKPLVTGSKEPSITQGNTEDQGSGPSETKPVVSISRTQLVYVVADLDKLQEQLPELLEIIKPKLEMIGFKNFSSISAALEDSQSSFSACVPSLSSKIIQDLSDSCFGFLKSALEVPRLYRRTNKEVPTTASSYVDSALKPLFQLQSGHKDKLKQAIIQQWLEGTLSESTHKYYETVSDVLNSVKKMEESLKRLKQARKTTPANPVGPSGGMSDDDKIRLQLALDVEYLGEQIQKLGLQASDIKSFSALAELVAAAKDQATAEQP
inactive: erlotinib -0.082 | [1] -0.367 | [2] 0.012 | [3] -0.026 | [4] 0.478 | [5] -0.223 | [6] -0.137 | [7] 0.257 | [8] -0.065 | IRAK-1-4 Inhibitor I -0.232 | [9] -0.042 | ralimetinib 0.099 | [10] -0.317 | [11] -0.009 | [12] 0.18 | pinometostat -0.043 | [13] 0.132 | [14] -0.108

CDK2AP2 (UniProt O75956)
UniProt O75956, sequence (O75956 whole entry, looked up): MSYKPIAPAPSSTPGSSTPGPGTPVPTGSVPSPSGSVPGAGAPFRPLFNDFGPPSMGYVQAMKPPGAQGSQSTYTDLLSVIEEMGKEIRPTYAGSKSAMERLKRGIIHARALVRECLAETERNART
active: [12] -0.438
inactive: erlotinib -0.142 | [1] -0.007 | [2] 0.037 | [3] 0.043 | [4] 0.063 | [15] 0.103 | [5] 0.007 | [6] 0 | IRAK-1-4 Inhibitor I -0.087 | ibrutinib 0.011 | [9] 0.094 | ralimetinib 0 | [10] -0.077 | [11] 0.258 | pinometostat -0.135 | [13] 0.03

CLCN3 isoform 2 (UniProt P51790)
inactive: erlotinib 0.008 | [1] 0.089 | [2] 0.059 | [3] 0.044 | [4] 0.024 | [15] -0.002 | [5] 0.025 | [6] -0.017 | [7] -0.012 | [8] 0.033 | IRAK-1-4 Inhibitor I 0.005 | [9] -0.008 | ralimetinib 0.026 | [10] -0.043 | [11] -0.049 | [12] -0.066 | pinometostat -0.043 | [13] -0.012 | [14] 0.051

CCNDBP1 (UniProt O95273)
UniProt O95273, sequence (O95273 whole entry, looked up): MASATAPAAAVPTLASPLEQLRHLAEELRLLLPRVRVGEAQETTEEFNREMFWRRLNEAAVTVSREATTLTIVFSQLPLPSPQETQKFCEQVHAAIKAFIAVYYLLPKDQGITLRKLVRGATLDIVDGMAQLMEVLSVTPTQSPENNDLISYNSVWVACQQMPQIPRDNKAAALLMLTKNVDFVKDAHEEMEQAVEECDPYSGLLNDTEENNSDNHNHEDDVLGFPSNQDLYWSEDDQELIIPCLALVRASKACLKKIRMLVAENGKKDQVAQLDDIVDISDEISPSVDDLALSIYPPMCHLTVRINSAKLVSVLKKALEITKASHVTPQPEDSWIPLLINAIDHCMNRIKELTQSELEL
inactive: erlotinib 0.009 | [1] 0.191 | [3] 0.105 | [4] -0.011 | [15] 0.034 | [5] 0.076 | [6] -0.122 | [7] -0.086 | [8] -0.068 | ibrutinib -0.184 | [9] 0.071 | ralimetinib 0.168 | [11] -0.077 | [12] -0.027 | [13] 0.166 | [14] -0.166

CNOT4 isoform 9 (UniProt O95628)
UniProt O95628, sequence (O95628 whole entry, looked up): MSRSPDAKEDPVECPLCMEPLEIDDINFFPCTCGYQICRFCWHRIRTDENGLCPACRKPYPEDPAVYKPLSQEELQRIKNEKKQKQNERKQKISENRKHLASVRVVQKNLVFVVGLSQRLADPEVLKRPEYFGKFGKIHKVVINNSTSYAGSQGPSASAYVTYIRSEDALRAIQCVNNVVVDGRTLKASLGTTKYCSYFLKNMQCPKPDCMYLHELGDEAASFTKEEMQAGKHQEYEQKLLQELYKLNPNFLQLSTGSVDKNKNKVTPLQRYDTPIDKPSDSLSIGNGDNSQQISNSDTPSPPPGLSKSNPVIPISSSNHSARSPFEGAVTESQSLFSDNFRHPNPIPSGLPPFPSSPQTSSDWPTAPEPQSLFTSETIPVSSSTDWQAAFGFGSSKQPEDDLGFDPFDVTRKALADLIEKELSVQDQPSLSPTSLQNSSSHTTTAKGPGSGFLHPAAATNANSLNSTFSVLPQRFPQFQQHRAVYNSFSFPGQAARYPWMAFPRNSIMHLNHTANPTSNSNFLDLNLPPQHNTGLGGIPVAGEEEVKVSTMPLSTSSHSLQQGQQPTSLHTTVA
inactive: erlotinib -0.011 | [1] -0.022 | [3] 0.047 | [4] 0.089 | [15] 0.018 | [5] 0.053 | [6] 0.245 | [7] 0.175 | [8] 0.455 | IRAK-1-4 Inhibitor I 0.09 | ibrutinib 0.089 | [9] 0.189 | ralimetinib 0.128 | [11] -0.068 | [12] 0.015 | pinometostat -0.028 | [13] -0.024 | [14] 0.202

CLASP2 (UniProt O75122)
inactive: erlotinib 0.089 | [1] -0.078 | [3] 0.082 | [4] -0.211 | [15] 0.133 | [5] 0.286 | [6] -0.106 | IRAK-1-4 Inhibitor I 0.027 | [9] -0.852 | ralimetinib -0.067 | [11] 0.086 | [12] 0.161 | pinometostat 0.057 | [13] 0.116

CLN8 (UniProt Q9UBY8)
UniProt Q9UBY8, sequence (Q9UBY8 whole entry, looked up): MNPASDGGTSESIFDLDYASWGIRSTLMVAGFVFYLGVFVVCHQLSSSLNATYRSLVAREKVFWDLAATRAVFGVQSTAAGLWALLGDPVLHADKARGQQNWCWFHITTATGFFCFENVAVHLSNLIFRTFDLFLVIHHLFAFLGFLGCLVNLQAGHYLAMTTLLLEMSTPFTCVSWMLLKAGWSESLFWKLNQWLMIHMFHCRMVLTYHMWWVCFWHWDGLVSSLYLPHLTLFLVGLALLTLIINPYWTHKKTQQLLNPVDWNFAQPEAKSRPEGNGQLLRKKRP
inactive: erlotinib 0.012 | [1] 0.198 | [3] 0.01 | [4] 0.212 | [15] 0.099 | [5] -0.208 | [6] -0.06 | [7] 0.003 | [8] -0.171 | [9] -0.164 | ralimetinib 0.643 | [11] 0.017 | [12] 0.139 | [13] 0.043 | [14] 0.138

CDK17 isoform 2 (UniProt Q00537)
UniProt Q00537, sequence (Q00537 whole entry, looked up): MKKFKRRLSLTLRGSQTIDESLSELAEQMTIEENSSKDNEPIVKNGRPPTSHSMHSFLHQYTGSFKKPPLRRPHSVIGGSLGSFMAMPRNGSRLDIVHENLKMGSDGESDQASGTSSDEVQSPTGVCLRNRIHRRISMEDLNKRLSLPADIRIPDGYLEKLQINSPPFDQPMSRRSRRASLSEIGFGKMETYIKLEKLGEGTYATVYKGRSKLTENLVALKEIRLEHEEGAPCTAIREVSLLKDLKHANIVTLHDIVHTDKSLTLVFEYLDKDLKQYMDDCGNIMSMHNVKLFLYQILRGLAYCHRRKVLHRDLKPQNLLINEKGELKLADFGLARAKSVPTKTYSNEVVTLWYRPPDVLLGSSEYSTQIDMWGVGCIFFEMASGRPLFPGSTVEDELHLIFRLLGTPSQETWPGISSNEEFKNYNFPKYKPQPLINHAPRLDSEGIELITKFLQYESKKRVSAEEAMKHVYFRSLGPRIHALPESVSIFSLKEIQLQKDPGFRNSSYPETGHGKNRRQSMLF
inactive: erlotinib 0.086 | [1] 0.008 | [2] 0.059 | [3] -0.075 | [4] -0.123 | [15] -0.081 | [6] 0.064 | IRAK-1-4 Inhibitor I 0.101 | ibrutinib 0.003 | [9] 0.258 | [10] -0.069 | [11] 0.078 | pinometostat 0.037

CLASP2 isoform 3 (UniProt O75122)
active: [9] -0.297
inactive: erlotinib 0.014 | [1] 0.136 | [2] 0.066 | [3] 0.032 | [4] 0.081 | [15] -0.013 | [5] -0.01 | [6] 0.006 | [7] -0.063 | [8] 0.041 | IRAK-1-4 Inhibitor I -0.047 | ralimetinib 0.009 | [10] -0.056 | [11] -0.036 | [12] 0.046 | pinometostat 0.018 | [13] 0.023 | [14] 0.046

CKS2 (UniProt P33552)
UniProt P33552, sequence (P33552 whole entry, looked up): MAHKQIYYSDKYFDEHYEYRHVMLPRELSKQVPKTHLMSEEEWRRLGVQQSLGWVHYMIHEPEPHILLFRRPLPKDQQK
inactive: [1] 0.125 | [4] 0.116 | [15] -0.001 | [6] -0.032 | [7] 0.022 | [8] 0.02 | ibrutinib -0.087 | [9] -0.168 | [13] 0.047 | [14] -0.058

CASK (UniProt O14936)
UniProt O14936, sequence (O14936 whole entry, looked up): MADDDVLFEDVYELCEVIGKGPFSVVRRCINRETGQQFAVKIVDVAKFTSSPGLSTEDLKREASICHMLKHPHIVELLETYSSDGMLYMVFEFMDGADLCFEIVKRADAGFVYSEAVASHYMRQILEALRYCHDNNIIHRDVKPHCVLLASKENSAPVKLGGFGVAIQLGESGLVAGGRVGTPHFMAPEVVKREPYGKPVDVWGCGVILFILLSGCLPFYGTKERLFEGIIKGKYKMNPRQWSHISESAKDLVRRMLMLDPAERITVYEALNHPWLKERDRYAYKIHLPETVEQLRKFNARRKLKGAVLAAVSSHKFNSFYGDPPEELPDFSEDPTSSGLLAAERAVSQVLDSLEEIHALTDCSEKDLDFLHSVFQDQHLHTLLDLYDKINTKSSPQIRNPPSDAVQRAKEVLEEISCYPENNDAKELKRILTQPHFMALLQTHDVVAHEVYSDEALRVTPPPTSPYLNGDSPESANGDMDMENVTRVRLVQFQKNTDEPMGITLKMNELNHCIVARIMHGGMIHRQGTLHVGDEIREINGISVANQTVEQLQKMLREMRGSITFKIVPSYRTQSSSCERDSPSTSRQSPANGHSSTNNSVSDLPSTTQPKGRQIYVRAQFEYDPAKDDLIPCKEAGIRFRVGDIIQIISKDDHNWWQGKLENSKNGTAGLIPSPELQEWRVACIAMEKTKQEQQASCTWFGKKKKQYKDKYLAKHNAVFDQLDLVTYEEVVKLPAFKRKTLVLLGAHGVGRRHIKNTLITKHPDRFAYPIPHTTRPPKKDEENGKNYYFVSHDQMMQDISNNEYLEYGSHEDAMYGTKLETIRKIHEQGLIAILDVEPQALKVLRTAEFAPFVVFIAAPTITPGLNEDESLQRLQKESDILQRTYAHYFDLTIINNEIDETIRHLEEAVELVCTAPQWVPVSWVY
active: [9] -0.483
inactive: erlotinib -0.018 | [1] -0.07 | [3] 0.01 | [4] 0.038 | [6] -0.136 | IRAK-1-4 Inhibitor I 0.036 | [11] 0.177 | pinometostat 0.081

CPNE5 (UniProt Q9HCH3)
UniProt Q9HCH3, sequence (Q9HCH3 whole entry, looked up): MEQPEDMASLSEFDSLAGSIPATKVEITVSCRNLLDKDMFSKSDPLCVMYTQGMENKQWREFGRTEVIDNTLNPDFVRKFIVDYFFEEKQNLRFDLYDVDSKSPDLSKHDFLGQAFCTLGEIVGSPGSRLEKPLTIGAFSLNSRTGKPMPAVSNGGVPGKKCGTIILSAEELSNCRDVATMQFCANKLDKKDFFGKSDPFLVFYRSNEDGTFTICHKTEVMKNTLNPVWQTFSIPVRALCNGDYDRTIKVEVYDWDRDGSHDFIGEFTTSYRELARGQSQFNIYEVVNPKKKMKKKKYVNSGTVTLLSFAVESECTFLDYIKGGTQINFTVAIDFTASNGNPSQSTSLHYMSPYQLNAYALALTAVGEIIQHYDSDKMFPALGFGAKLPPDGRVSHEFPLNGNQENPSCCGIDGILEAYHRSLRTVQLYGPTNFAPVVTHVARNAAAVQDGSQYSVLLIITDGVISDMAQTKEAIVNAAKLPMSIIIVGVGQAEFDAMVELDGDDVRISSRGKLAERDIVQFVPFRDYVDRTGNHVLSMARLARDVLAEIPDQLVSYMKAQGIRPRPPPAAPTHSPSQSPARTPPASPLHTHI
inactive: erlotinib 0.074 | [3] -0.175 | [7] 0.087 | [11] -0.209 | [14] -0.225
active: [8] -0.879

CEP128 (UniProt Q6ZU80)
inactive: [1] -0.163 | [4] 0.199 | [15] 0.158 | [6] -0.037 | [7] 0.141 | [8] -0.003 | IRAK-1-4 Inhibitor I -0.149 | ibrutinib -0.055 | [9] -0.022 | pinometostat 0.012 | [14] 0.1

CLN3 (UniProt Q13286)
inactive: erlotinib 0 | [2] 0.025 | [3] 0.162 | [15] 0.117 | [5] -0.05 | [7] 0.055 | [8] 0.026 | IRAK-1-4 Inhibitor I 0.106 | ralimetinib -0.05 | [10] -0.011 | [12] -0.043 | pinometostat -0.113 | [13] 0.054 | [14] -0.147
active: [11] -0.532

CNRIP1 (UniProt Q96F85)
UniProt Q96F85, sequence (Q96F85 whole entry, looked up): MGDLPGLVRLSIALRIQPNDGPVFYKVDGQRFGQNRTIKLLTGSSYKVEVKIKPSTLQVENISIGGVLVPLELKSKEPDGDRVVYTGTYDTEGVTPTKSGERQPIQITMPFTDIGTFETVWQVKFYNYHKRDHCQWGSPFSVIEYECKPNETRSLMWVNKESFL
inactive: erlotinib -0.065 | [2] 0.045 | [3] 0.045 | [5] -0.115 | ralimetinib -0.051 | [10] -0.255 | [11] 0.034 | [12] 0.116 | [13] 0.165

COPS3 isoform 2 (UniProt Q9UNS2)
inactive: [1] -0.24 | [2] -0.075 | [4] 0.214 | [15] -0.125 | [5] -0.568 | [6] -0.126 | [7] 0.176 | [8] -0.052 | IRAK-1-4 Inhibitor I 0.098 | ibrutinib -0.015 | [9] -0.191 | ralimetinib -0.214 | [10] -0.097 | [12] 0.258 | pinometostat 0.071 | [13] 0.046 | [14] 0.053

CSNK1A1 isoform 3 (UniProt P48729)
inactive: [15] 0.111 | ibrutinib 0.029

CASP9 (UniProt P55211)
UniProt P55211, sequence (P55211 whole entry, looked up): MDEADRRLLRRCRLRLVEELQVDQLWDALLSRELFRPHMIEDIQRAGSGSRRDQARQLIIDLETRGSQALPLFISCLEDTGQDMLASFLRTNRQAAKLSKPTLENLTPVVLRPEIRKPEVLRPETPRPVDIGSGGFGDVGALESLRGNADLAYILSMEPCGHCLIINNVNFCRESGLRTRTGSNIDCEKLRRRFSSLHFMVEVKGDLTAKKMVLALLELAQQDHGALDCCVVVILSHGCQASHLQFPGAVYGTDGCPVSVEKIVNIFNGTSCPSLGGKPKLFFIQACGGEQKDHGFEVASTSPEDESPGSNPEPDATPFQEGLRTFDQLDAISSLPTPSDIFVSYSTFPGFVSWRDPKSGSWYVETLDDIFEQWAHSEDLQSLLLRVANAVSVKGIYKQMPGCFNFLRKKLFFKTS
inactive: [1] 0.059 | [2] -0.016 | [4] -0.049 | [5] -0.02 | [6] 0.048 | [7] -0.054 | [8] -0.218 | IRAK-1-4 Inhibitor I 0.03 | [9] -0.096 | ralimetinib 0.008 | [10] -0.043 | [12] 0.053 | pinometostat 0.03 | [13] -0.071 | [14] -0.206

CLPTM1L (UniProt G5E9Z2)
inactive: [1] 0.109 | [2] 0.492 | [4] -0.139 | [15] 0.284 | [6] 0.174 | [7] 0.145 | [8] 0.272 | [9] -0.03 | [10] -0.556 | [13] 0.106 | [14] -0.201
